“And” between values parts separate entries of the source, which are not always exact repeats. Equal values may be shown once. Records with an inconclusive call do not appear. The source made the active and inactive calls. Unless noted, calls come from the whole dose curve; as a rule, active = well fitted curve in the direction sought with a large enough effect; inconclusive = small, poorly fitted or top-dose-only effect, or another doubt; inactive = no such curve, though single readings can be large; an effect the other way counts as inactive or inconclusive.
How the values were obtained:
[1] = target: Cellular tumor antigen p53 (Homo sapiens) (UniProt P04637); experiment: Primary qHTS for small molecule compounds that upregulate eGFP-tagged delta133p53alpha (in N-terminal) cells. (AID 2060322); details: NCI-H358 eGFP-delta133p53alpha fluorescence, 24 h; activation: hits give high values; note: nearly all actives have a fitted effect of over 75% in size; note: potency is the fitted concentration of half-maximal effect;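 for activation: cells pre-induced with doxycycline then dosed without doxycycline; 0% = DMSO vehicle and 100% = reference activator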
Procedure, shortened: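 NCI-H358 cells pre-induced 24 h with 10 ng/ml doxycycline for eGFP-delta133p53alpha, plated dox-free and exposed 24 h at 37C to titrated compounds. Fixed, Hoechst-stained; gated GFP peak intensity by laser scanning cytometry, normalized to DMSO (0%) and 57.5 uM 5-azacytidine (100%).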

[2] = target: Aldehyde dehydrogenase, mitochondrial (Homo sapiens) (UniProt P05091); experiment: qHTS for Inhibitors of the Aldehyde Dehydrogenase Family (ALDH2) Primary screen (AID 2061308); details: ALDH2 enzyme inhibition qHTS, 1536-well; series mostly up to 56 µM;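 note: plate controls were vehicle for no effect and reference inhibitor for full effect; nearly all actives have a fitted effect of over 55% in size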
[3] = target: Retinaldehyde dehydrogenase 3 (Homo sapiens) (UniProt P47895); experiment: qHTS for Inhibitors of the Aldehyde Dehydrogenase Family (ALDH1A3) Validation screen (AID 2061312); details: ALDH1A3 enzyme inhibition qHTS validation, fluorescence; series mostly up to 42.4 µM; note: % is set by controls: 0 for no effect and ±100 for the full control effect; nearly all actives have a fitted effect of over 45% in size
[4] = target: Retinaldehyde dehydrogenase 3 (Homo sapiens) (UniProt P47895); experiment: qHTS for Inhibitors of the Aldehyde Dehydrogenase Family (ALDH1A3) Primary screen (AID 2061315); details: ALDH inhibition qHTS; series mostly up to 56 µM; note: potency is the fitted concentration of half-maximal effect
[5] = qHTS for Inhibitors of the Aldehyde Dehydrogenase Family (ALDH1A2, ALDH1A3, ALDH2, ALDH3A1) (AID 2061307); details: ALDH inhibition qHTS; series mostly up to 50.3 µM; note: % is set by controls: 0 for no effect and ±100 for the full control effect; nearly all actives have a fitted effect of over 50% in size
[6] = target: Retinaldehyde dehydrogenase 3 (Homo sapiens) (UniProt P47895); experiment: qHTS for Inhibitors of the Aldehyde Dehydrogenase Family (ALDH1A3) Confirmatory screens (AID 2061311); details: ALDH inhibition qHTS; series mostly up to 46 µM; note: nearly all actives have a fitted effect of over 60% in size; note: potency is the fitted concentration of half-maximal effect
[7] = target: Retinal dehydrogenase 2 (Homo sapiens) (UniProt O94788); experiment: qHTS for Inhibitors of the Aldehyde Dehydrogenase Family (ALDH1A2) Confirmation screens (AID 2061314); details: ALDH1A2 enzyme inhibition qHTS confirmation; series mostly up to 45.9 µM; note: nearly all actives have a fitted effect of over 65% in size; note: potency is the fitted concentration of half-maximal effect
[8] = target: Aldehyde dehydrogenase 1A1 (Homo sapiens) (UniProt P00352); experiment: qHTS for Inhibitors of the Aldehyde Dehydrogenase Family (ALDH1A1) Confirmatory screens (AID 2061316); details: ALDH inhibition qHTS; series mostly up to 47.3 µM; note: nearly all actives have a fitted effect of over 65% in size
[9] = target: Aldehyde dehydrogenase, mitochondrial (Homo sapiens) (UniProt P05091); experiment: qHTS for Inhibitors of the Aldehyde Dehydrogenase Family (ALDH2) Confirmatory screens (AID 2061303; active = well fitted inhibition curve with a large enough effect; title and protocol of this record describe different tests; note: % is set by controls: 0 for no effect and ±100 for the full control effect; nearly all actives have a fitted effect of over 45% in size); details: ALDH inhibition qHTS; series mostly up to 45.4 µM
[10] = BET inhibitor-based combinations targeting novel dependencies in MECOM-rearranged (r) AML: OCI-AML3 cell line (AID 2202232); details: CellTiter-Glo luminescence, 48 h; Potency: OCI-AML3 viability; series mostly up to 46 µM;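 note: plate controls were DMSO vehicle wells for no effect and wells without cells for full effect; nearly all actives have a fitted effect of over 35% in size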
Procedure, shortened: (§1)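 Readout: CellTiter-Glo luminescence. Exposure: 48 h, 11 concentrations, 500 cells/well. Metric: AUC and within-line Z-AUC after DMSO/empty-well normalization.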

[11] = BET inhibitor-based combinations targeting novel dependencies in MECOM-rearranged (r) AML: UCSD-AML1 cell line (AID 2202235); details: UCSD-AML1 AML cells viability, CellTiter-Glo, 48 h; series mostly up to 46 µM;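 note: plate controls were DMSO vehicle wells for no effect and blank wells for full effect; nearly all actives have a fitted effect of over 40% in size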
Procedure, shortened: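 Seeding density was 500 cells/well, and drug exposure lasted 48 hr under standard culture conditions. Read-out used CellTiter-Glo reagent with a 15 min room-temperature incubation before luminescence measurement; AUC and Z-AUC summarize the normalized responses.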

[12] = BET inhibitor-based combinations targeting novel dependencies in MECOM-rearranged (r) AML: AML-191 cell line (AID 2202236;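 note: plate controls were vehicle wells for no effect and wells without cells for full effect; nearly all actives have a fitted effect of over 35% in size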); details: AML-191 viability, CellTiter-Glo luminescence, 48 h; series mostly up to 46 µM
Procedure, shortened: as §1

[13] = BET inhibitor-based combinations targeting novel dependencies in MECOM-rearranged (r) AML: AML-194 cell line (AID 2202237;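 note: plate controls were vehicle wells for no effect and wells without cells for full effect; nearly all actives have a fitted effect of over 40% in size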); details: AML-194 (MECOM-r AML) viability, CellTiter-Glo, 48 h; series mostly up to 46 µM
Procedure, shortened: as §1

Cellular tumor antigen p53 (Homo sapiens), sequence (P04637 whole entry, looked up): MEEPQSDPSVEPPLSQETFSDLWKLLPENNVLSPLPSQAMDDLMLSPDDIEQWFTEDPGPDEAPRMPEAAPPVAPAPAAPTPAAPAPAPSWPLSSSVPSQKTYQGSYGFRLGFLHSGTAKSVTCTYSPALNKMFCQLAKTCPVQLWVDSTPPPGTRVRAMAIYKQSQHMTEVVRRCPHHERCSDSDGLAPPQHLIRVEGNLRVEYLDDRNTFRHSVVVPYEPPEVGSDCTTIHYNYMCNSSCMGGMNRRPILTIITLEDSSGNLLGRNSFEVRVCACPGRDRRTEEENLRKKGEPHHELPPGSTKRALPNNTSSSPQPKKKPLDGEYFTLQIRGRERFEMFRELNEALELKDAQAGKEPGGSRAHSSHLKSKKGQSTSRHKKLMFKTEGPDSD

CC(=O)N(C)c1cccc(-c2ccnc3c(C(=O)c4cccs4)cnn23)c1
inactive: activation [1] -3.13% and 5.73% | Potency [2] | Potency [3] | Potency [4]

O=C(OC[C@H]1O[C@@H](Oc2ccc(O)cc2CO)[C@H](O)[C@@H](O)[C@@H]1O)c1ccccc1
inactive: activation [1] 28.6% | Potency [2]

CS[C@]1(CO)C(=O)N2[C@H]3C(=CC=C[C@@H]3O)C[C@@]2(SC)C(=O)N1C
inactive: activation [1] -6.11% | Potency [2]

C=CCN1CC[C@]23c4c5ccc(O)c4O[C@H]2[C@@H](O)CC[C@@]3(O)[C@H]1C5
inactive: activation [1] 4.33% | Potency [2]

COc1cc(N2CCN(C)CC2)ccc1N
active: Potency [6] 25.2 µM | Potency [4] 1.26 µM
inactive: activation [1] 20% | Potency [5] | Potency [2]

CC(=O)NCCCOc1ccc(C(=O)N2CCC(N3C(=O)CCc4ccccc43)CC2)cc1
inactive: activation [1] -10.5% | Potency [2] | Potency [3] | Potency [4]

CC/C=C/C=C/C1(C)OC(OC)=C(C(=O)C2C(C)C(=O)c3cc(OC)c(O)c(O)c3C2(C)O)C1=O (centres undefined)
active: Potency [6] 11 µM
inactive: activation [1] 0.893% | Potency [5] | Potency [2]

COc1ccc2c(C(=O)c3ccc(Cl)cc3)c(C)n(CC(=O)O)c2c1
inactive: activation [1] -36.8% | Potency [5] | Potency [2] | Potency [6] | Potency [7] | Potency [4] | Potency [8]

CCC1NC(=O)C2C(Cl)C(Cl)CN2C(=O)C(CC)NC(=O)CC(c2ccccc2)NC(=O)C(CO)NC1=O (centres undefined)
inactive: activation [1] -6.87% | Potency [9] | Potency [2] | Potency [7] | Potency [4]

Cn1ncnc1COc1nn2c(-c3c(F)cccc3F)nnc2cc1C1CCC1
inactive: activation [1] -7.16% | Potency [2] | Potency [3] | Potency [4]

CC(=O)OC12C(O)C(C)C3(O)C4C=C(C)C(=O)C4CC(CO)=CC3C1C2(C)C (centres undefined)
inactive: activation [1] -3.05% | Potency [2]

N#C[C@@H](O[C@@H]1O[C@H](CO[C@@H]2O[C@H](CO)[C@@H](O)[C@H](O)[C@H]2O)[C@@H](O)[C@H](O)[C@H]1O)c1ccccc1
inactive: activation [1] -19.6% | Potency [2]

CN(Cc1cccc(-c2ccncc2)c1)C(=O)Oc1ccc(-c2ccc(C(N)=O)cc2)cc1
inactive: activation [1] -8.11% | Potency [2] | Potency [3] | Potency [4]

C=CC(C)(C)c1[nH]c2c(CC=C(C)C)cc(CC=C(C)C)cc2c1C[C@@H]1NC(=O)[C@H](C)NC1=O
inactive: activation [1] 14.3% | Potency [2]

Cc1c(N[C@@H](c2nnc(-c3ccc(C#N)cc3)o2)[C@H](C)O)ccc(C#N)c1Cl
inactive: activation [1] 21% | Potency [9] | Potency [2] | Potency [7] | Potency [4] | Potency [8]

COc1ccc(CC2C(=O)NC(C)C(=O)N(C)C3Cc4ccc(cc4)Oc4cc(ccc4OC4OC(CO)C(O)C(O)C4O)CC(C(=O)NC(C)C(=O)NC(CCC(=O)O)C(=O)N2C)N(C)C3=O)cc1 (centres undefined)
inactive: activation [1] 5.36% | Potency [2]

CN(C)CCc1c[nH]c2ccc(CN3CCN(C)S3(=O)=O)cc12
inactive: activation [1] -4.3% | Potency [2] | Potency [3] | Potency [4]

CCCN1CCO[C@H]2c3cc(O)ccc3OC[C@@H]21
inactive: activation [1] 4.46% | Potency [2]

COC1=C[C@@H]2[C@@H]3Cc4ccc(OC)c(O)c4[C@]2(CCN3C)CC1=O
inactive: activation [1] 8.33% | Potency [5] | Potency [2] | Potency [6] | Potency [4] | Potency [8] | Potency [10] | Potency [11] | Potency [12] | Potency [13]
active: Potency [7] 7.12 µM

CC1CCCC(O)CCC/C=C/c2cc(O)cc(O)c2C(=O)O1 (centres undefined)
inactive: activation [1] 28.2% | Potency [2]

O=[N+]([O-])c1cc(O)c(O)c([N+](=O)[O-])c1
active: Potency [6] 10.1 µM
inactive: activation [1] -0.323% | Potency [5]

CN(C)c1cc2c(cc1Sc1nc3c(N)nccc3n1CCNCC(C)(C)C)OCO2
inactive: activation [1] 5.25% | Potency [2] | Potency [3] | Potency [4]

CC(C)[C@@H](CN1CC[C@@](C)(c2cccc(O)c2)[C@@H](C)C1)NC(=O)[C@H]1Cc2ccc(O)cc2CN1
inactive: activation [1] 29.1% | Potency [2] | Potency [3] | Potency [4]

CN(C(=O)Cc1ccccc1)C(CN1CCCC1)c1ccccc1 (centres undefined)
inactive: activation [1] -0.477% | Potency [2] | Potency [3] | Potency [4]

N#Cc1ccccc1-c1cc(-c2ccccn2)cn(-c2ccccc2)c1=O
inactive: activation [1] 10.5% | Potency [2] | Potency [3] | Potency [4]

CN=C(NS(=O)(=O)c1ccc(Cl)cc1)N1C[C@H](c2ccccc2)C(c2ccc(Cl)cc2)=N1
inactive: activation [1] 1.91% | Potency [2] | Potency [3] | Potency [4]

CC(N)Cc1c[nH]c2ccccc12 (centres undefined)
inactive: activation [1] 12.4% | Potency [2] | Potency [3] | Potency [4]

O=C(N1CCOCC1)N1CCN(c2ccc(Cl)cc2)CC1
inactive: activation [1] 10% | Potency [2] | Potency [3] | Potency [4]

C[C@H](NC(=O)Cc1cc(F)cc(F)c1)C(=O)N[C@@H]1N=C(c2ccccc2)c2ccccc2N(C)C1=O
inactive: activation [1] 21% | Potency [2] | Potency [3] | Potency [4]

CN1C2CCC1CC(OC(=O)N1Cc3ccccc3NC1=O)C2 (centres undefined)
inactive: activation [1] 1.43% | Potency [2] | Potency [3] | Potency [4]

CC[C@H](O)[C@@H](C)[C@H]1O[C@@H]1C[C@H](C)/C=C/C=C(\C)[C@H]1OC(=O)C[C@H](O)CC[C@@](C)(O)[C@@H](OC(C)=O)/C=C/[C@@H]1C
inactive: Potency [2] | Potency [3] | Potency [4]
active: Potency [1] 0.0675 µM

From PubChem BioAssay (NCATS)
